Source: PubChem (National Center for Advancing Translational Sciences (NCATS))
Sampled rows, rich in hits. Any-hit rate of the full collection: about 9.4%.
SMN2 splice enh: SMN2 splice variant enhancement; HEK293 SMN2-luciferase splicing reporter, luminescence, 30-36 h; Potency, µM (series often up to 46.1 µM), without a hit: at the highest dose activity change, positive = activation, usual class: activators; 210,000 compounds, 2.8% hits; AID 1458; further: % of control where 0% means no effect; nearly all actives have a fitted effect of over 55% in size
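HEK293 cells carry an SMN2 minigene-luciferase reporter in which exon 7 inclusion puts luciferase in frame. Cells were seeded at 2000 cells/well, attached for 10-12 hours, then exposed to compounds for 30-36 hours at 37C before ONE-Glo luminescence.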
ELG1 genotox: induces genotoxicity in HEK293T cells with luciferase-tagged ELG1. HEK293T ELG1-luciferase reporter, luminescence, 16 h. 330,000 compounds, 1.3% hits. Potency, µM (doses to about 46 µM), for inactives: at the top dose activity change, positive = activation, actives largely listed as activators; further: % of control where 0% means no effect; nearly all actives have a fitted effect of over 60% in size
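DMSO vehicle served as control against compound-treated ELG1-luciferase HEK293T cells; exposure lasted 16 hr at 37 °C and 5% CO2, followed by ONE-Glo luminescence detection after 30 min.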
FLuc counter: inhibits or activates purified firefly luciferase, miR-21 counter-screen; P08659; 360,000 compounds, 6.9% hits; purified FLuc, Km substrates, luminescence inhibition; Potency, µM (doses to about 57.5 µM), for inactives: at the top dose activity change, negative = inhibition, most hits filed as inhibitors;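 further: plate controls were vehicle for no effect and reference inhibitor for full effect; nearly all actives have a fitted effect of over 55% in size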
Target sequence (P08659 whole entry, looked up): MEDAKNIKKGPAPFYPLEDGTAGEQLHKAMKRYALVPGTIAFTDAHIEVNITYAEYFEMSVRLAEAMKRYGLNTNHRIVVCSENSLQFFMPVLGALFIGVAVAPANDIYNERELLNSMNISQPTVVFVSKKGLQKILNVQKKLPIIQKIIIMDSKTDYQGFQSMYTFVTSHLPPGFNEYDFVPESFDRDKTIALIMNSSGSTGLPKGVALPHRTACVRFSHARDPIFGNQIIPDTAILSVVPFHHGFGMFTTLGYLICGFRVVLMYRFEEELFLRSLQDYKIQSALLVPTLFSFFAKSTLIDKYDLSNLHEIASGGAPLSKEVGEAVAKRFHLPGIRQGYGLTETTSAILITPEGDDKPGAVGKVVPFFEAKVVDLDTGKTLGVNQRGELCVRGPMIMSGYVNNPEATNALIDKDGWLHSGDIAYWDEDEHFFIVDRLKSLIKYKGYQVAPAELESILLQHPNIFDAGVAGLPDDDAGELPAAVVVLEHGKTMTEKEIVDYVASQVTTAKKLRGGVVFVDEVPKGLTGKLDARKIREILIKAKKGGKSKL
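Purified P. pyralis luciferase (10nM final) with 10uM D-luciferin and 10uM ATP (Km levels) in 50mM Tris acetate pH 7.5, 10mM Mg acetate, 0.01% Tween-20, 0.05% BSA; qHTS 6-point titration, ~60 µM downward; luminescence read.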
Rab9 promoter act: Rab9 promoter activation; 320,000 compounds, 2.8% hits; Huh7 Rab9 promoter-luciferase reporter, luminescence, 24 h; Potency, µM (top dose mostly 9.22 µM), without a hit: top-dose activation, negative = inhibition, usual class: activators; further: % of control where 0% means no effect; nearly all actives have a fitted effect of over 60% in size
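Huh7 cells stably carrying Rab9 promoter–luciferase reporter, plated 1500 cells/well, compound added after 2 h and incubated 24 h at 37 °C; luciferase luminescence then read after 10 min with detection reagent.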
NPC1 prom act: activates the NPC1 promoter; Huh7 NPC1 promoter luciferase reporter, 24 h; Potency, µM (series often up to 9.22 µM), inactives show top-dose activation, hits mostly activators; 320,000 compounds, 2.4% hits; further: % of control where 0% means no effect; nearly all actives have a fitted effect of over 60% in size
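Compounds in DMSO were transferred onto Huh7 NPC1-luciferase reporter cells pre-incubated 2 h; after 24 h at 37 °C, Amplite reagent was dispensed and luminescence recorded 10 min later.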
ELG1 DNA repair: blocks ELG1-dependent DNA repair in HEK293T cells; Potency, µM (titrated, usually from 46.1 µM), inactives show at the top dose activity change, negative = inhibition, actives largely listed as inhibitors; HEK293T ELG1-luciferase reporter, luminescence, 16 h; DNA damage induced by 5-fluorouridine; 330,000 compounds, 2.3% hits; further: on the % scale 0 is the no-effect control and ±100 the full control effect; nearly all actives have a fitted effect of over 55% in size
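HEK293T cells expressing luciferase-tagged ELG1 (2,000/well) received 5-Fluorouridine plus compound or DMSO for 16 hr at 37 °C. Luciferase was read by ONE-Glo luminescence after 30 min at room temperature.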
* marks the source's active call; other numbers are inactive results. The call rests on the fitted dose curve; in most records, active means well fitted curve in the direction sought with a large enough effect; inconclusive means small, poorly fitted or top-dose-only effect, or another doubt; inactive means no such curve, though single readings can be large; an effect the other way counts as inactive or inconclusive. Potency means the concentration at half of the fitted maximal effect.

What do the screens show for `CCCC/C=C1\CCc2c([nH]c3ccccc23)C1=O`?
ELG1 genotox: 14%; FLuc counter: -19%; Rab9 promoter act: inconclusive; NPC1 prom act: 13%; ELG1 DNA repair: inconclusive

What do the screens show for `O=C(NCCc1c[nH]c2ccccc12)C(=O)NCC1OCCCN1S(=O)(=O)c1cc(F)ccc1F` (configuration not stated)?
SMN2 splice enh: -13%; ELG1 genotox: -21%; FLuc counter: -1%; Rab9 promoter act: -5%; NPC1 prom act: -4%; ELG1 DNA repair: 21µM*

Results for CC1(C)CC(N2CCCC2)=CC(=[N+]2CCCCC2)C1 ?
SMN2 splice enh: -43%; ELG1 genotox: -5%; FLuc counter: -2%; Rab9 promoter act: -40%; NPC1 prom act: -35%; ELG1 DNA repair: 1.2µM*

How did Cc1ccc(-n2c3c(cc(-c4nc(-c5ccc(Cl)cc5)cs4)c2=O)C(=O)CC(C)(C)C3)cc1 do in these assays?
SMN2 splice enh: -5%; FLuc counter: 0%

How did Cc1cc(C)c(C)c(C(=O)CSc2nnc(-c3ccc4[nH]c(C)c(C)c4c3)o2)c1C do in these assays?
SMN2 splice enh: -40%; ELG1 genotox: -3%; FLuc counter: 1%; Rab9 promoter act: -1%; NPC1 prom act: -2%; ELG1 DNA repair: 16µM*

What do the screens show for `O=C(Nc1ccc2oc(-c3ccccc3F)nc2c1)c1ccccc1Cl`?
SMN2 splice enh: 14µM*; FLuc counter: 3.4µM*

How did CN1CCN(c2ccc(NC(=O)c3ccc4c(c3)OCO4)cc2)CC1 do in these assays?
SMN2 splice enh: inconclusive; ELG1 genotox: inconclusive; FLuc counter: 11µM*; Rab9 promoter act: 1.8µM*; NPC1 prom act: 2.5µM*; ELG1 DNA repair: inconclusive

What do the screens show for `CCCCC(=O)Nc1ccc2c(c1)nc(CCNC(=O)c1ccco1)n2C`?
ELG1 genotox: 11%; FLuc counter: -12%; Rab9 promoter act: 19%; NPC1 prom act: 4%; ELG1 DNA repair: inconclusive

What do the screens show for `CN(C)S(=O)(=O)c1cccc(C(=O)Nc2ccc(Cl)cn2)c1`?
SMN2 splice enh: 6%; ELG1 genotox: inconclusive; FLuc counter: 13µM*; Rab9 promoter act: inconclusive; NPC1 prom act: inconclusive; ELG1 DNA repair: inconclusive

How did C[C@H](CO)N1C[C@H](C)[C@@H](CN(C)S(=O)(=O)c2ccc(F)cc2)Oc2ccc(NC(=O)Nc3ccc(C(F)(F)F)cc3)cc2C1=O do in these assays?
ELG1 genotox: -6%; ELG1 DNA repair: 21µM*

How did Cc1nn2c(=O)cc(COC(=O)c3ccc(NC(=O)COc4ccc(C)c(C)c4)cc3)nc2s1 do in these assays?
FLuc counter: 0%

What do the screens show for `CNC(=O)c1cc2cc(OC)ccc2oc1=N`?
SMN2 splice enh: -13%; ELG1 genotox: 2%; FLuc counter: -17%; Rab9 promoter act: 0%; NPC1 prom act: -7%; ELG1 DNA repair: inconclusive

What do the screens show for `Cc1c(CC(=O)NCC(C)C)c(=O)oc2cc3c(cc12)CCC(C)(C)O3`?
ELG1 genotox: 1%; FLuc counter: inconclusive; Rab9 promoter act: 26%; NPC1 prom act: -6%; ELG1 DNA repair: 11%

How did N/N=C(/Cc1nc2ccccc2[nH]1)c1ccc([N+](=O)[O-])cc1 do in these assays?
SMN2 splice enh: inconclusive; ELG1 genotox: 1%; FLuc counter: 12µM*; Rab9 promoter act: 28%; NPC1 prom act: 16%; ELG1 DNA repair: 15%

What do the screens show for `O=C(NNC(=O)c1cc2cc(Br)ccc2oc1=O)c1ccc(O)cc1`?
SMN2 splice enh: -4%; ELG1 genotox: -1%; FLuc counter: -17%; Rab9 promoter act: -2%; NPC1 prom act: -4%; ELG1 DNA repair: 0%

What do the screens show for `O=C(COC(=O)c1cccc(S(=O)(=O)NCc2ccccc2)c1)c1ccc2c(c1)OCCO2`?
SMN2 splice enh: -15%; ELG1 genotox: -4%; FLuc counter: 1.3µM*; Rab9 promoter act: -3%; NPC1 prom act: -2%; ELG1 DNA repair: inconclusive

Results for Cc1ccc2oc(C(=O)N(Cc3ccccc3F)C3CCS(=O)(=O)C3)c(C)c2c1 (configuration not stated) ?
SMN2 splice enh: -14%; FLuc counter: -13%

What do the screens show for `O=C1C(C=Nc2ccccc2)=C(O)c2ccccc21`?
SMN2 splice enh: 16µM*; ELG1 genotox: inconclusive; FLuc counter: 0.54µM*; Rab9 promoter act: 1.6µM*; NPC1 prom act: 3.2µM*; ELG1 DNA repair: inconclusive

What do the screens show for `COc1cccc(C(=O)Nc2cc(-c3ccccc3)no2)c1`?
SMN2 splice enh: 16µM*; FLuc counter: 1.2µM*

How did O=C(Nc1cc(Cl)cc(Cl)c1)c1cnn2cccnc12 do in these assays?
SMN2 splice enh: 8%; ELG1 genotox: 5%; FLuc counter: -13%; Rab9 promoter act: 20%; NPC1 prom act: 2%; ELG1 DNA repair: inconclusive

Results for COc1ccccc1OCC(=O)Nc1cccc(-c2nc3ccccc3o2)c1 ?
SMN2 splice enh: 6%; ELG1 genotox: -2%; FLuc counter: 7.6µM*; Rab9 promoter act: 10%; NPC1 prom act: 2%; ELG1 DNA repair: -25%

Results for Cc1nc2oc3c(NCC4CCCO4)ncnc3c2c2c1COC(C)(C)C2 (configuration not stated) ?
SMN2 splice enh: -6%; ELG1 genotox: -4%; FLuc counter: -2%; Rab9 promoter act: -7%; NPC1 prom act: -1%; ELG1 DNA repair: inconclusive

Results for CCOC(=O)Cn1nc(N2CCN(c3ccc(F)cc3)CC2)ccc1=O ?
SMN2 splice enh: -4%; FLuc counter: 1%

Results for COC(=O)c1ccc(NC(=O)COc2cccc(-n3cnnn3)c2)cc1 ?
ELG1 genotox: 2%; FLuc counter: -2%; Rab9 promoter act: -2%; NPC1 prom act: 0%; ELG1 DNA repair: 6%

Results for CC(=O)c1cccc(OCc2cc(C(=O)N(C)Cc3cnccn3)no2)c1 ?
ELG1 genotox: inconclusive; FLuc counter: inconclusive; Rab9 promoter act: 2.5µM*; NPC1 prom act: inconclusive; ELG1 DNA repair: inconclusive
